Sm TGR block – qHTS Assay for the Inhibitors of Schistosoma Mansoni Peroxiredoxins; purified TGR, DTNB reduction, TNB absorbance 405 nm; Potency, µM (highest dose often 114 µM), for the others: top-dose activity change, negative = inhibition, usual class: inhibitors; 3% of 360,000 active; AID 485364, 2010; further: potency means the concentration at half of the fitted maximal effect; on the % scale 0 is the no-effect control and ±100 the full control effect; nearly all actives have a fitted effect of over 60% in size
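Kinetic colorimetric format: TGR-catalysed, NADPH-driven DTNB reduction monitored via TNB absorbance. Enzyme dispensed at 20 nM; compound exposure 15 min at room temperature before reaction start.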
HCMV antiviral – qHTS Assay for inhibitors of the human cytomegalovirus (HCMV); HFF cells, HCMV-luciferase reporter, 72 h; stronger effect = lower value; activity change, negative = inhibition, % at 57.5 µM; 4.5% of 410,000 active; in the data active means activity change below about -60%; inconclusive means no clear call, values can overlap the other calls; inactive means above about -39%; further: on the % scale 0 is the no-effect control and ±100 the full control effect
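HFF cells seeded 16 h at 37C, treated with compounds, infected with luciferase-reporter HCMV at MOI 1 PFU/cell; luciferase read at 72 h post infection, normalized to buffer-only and Salinomycin controls.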
Pf growth 96h – Primary qHTS for delayed death inhibitors of the malarial parasite plastid, 96 hour incubation. Potency, µM (highest dose often 28.7 µM), for inactives: at the highest dose activity change, negative = inhibition, hits mostly inhibitors. 6.9% of 320,000 active. P. falciparum luciferase reporter growth, 96 h; further: potency means the concentration at half of the fitted maximal effect; on the % scale 0 is the no-effect control and ±100 the full control effect
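Two parasite generations (96 h, 37 C, 5% CO2) of compound exposure in infected erythrocytes (0.05% parasitemia, 2% hematocrit). Luciferase-reporter P. falciparum; decreased luminescence indicates inhibited growth, aimed at apicoplast-acting delayed death.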
SARS PLP yeast – qHTS of Yeast-based Assay for SARS-CoV PLP; AID 485353, 2010; S. cerevisiae expressing SARS-CoV PLpro, growth rescue; 0.19% of 330,000 active; Potency, µM (top dose mostly 32.9 µM), inactives show top-dose activity, positive = growth rescue, most hits filed as activators; calls by dose curve; further: potency means the concentration at half of the fitted maximal effect; 0% is about no effect; nearly all actives have a fitted effect of over 55% in size
Pf growth 48h – Primary qHTS for delayed death inhibitors of the malarial parasite plastid, 48 hour incubation. Potency, µM (series often up to 28.7 µM), without a hit: at the top dose activity change, negative = inhibition, usual class: inhibitors. AID 504832, 2011. P. falciparum luciferase growth in erythrocytes, 48 h. 5.9% of 310,000 active; further: potency means the concentration at half of the fitted maximal effect; on the % scale 0 is the no-effect control and ±100 the full control effect
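Erythrocytes infected with P. falciparum carrying an integrated firefly luciferase reporter (2% hematocrit, 0.1% parasitemia final) were exposed to compounds in RPMI 1640 with 0.5% Albumax at 37 C, 5% CO2. Growth inhibition was scored as reduced luminescence.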
HCV inhibitor – qHTS Assay for Inhibitors of Hepatitis C Virus (HCV); Huh7.5.1 HCVcc-Cre infection, luciferase reporter, 44 h; Potency, µM (highest dose often 41.8 µM), for the others: at the highest dose activity change, negative = inhibition, hits mostly inhibitors; 3.4% of 340,000 active; further: potency means the concentration at half of the fitted maximal effect; on the % scale 0 is the no-effect control and ±100 the full control effect
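Cells seeded at 1,000/well and cultured 4 h, then compounds added followed by HCVcc-Cre virus (~0.5 moi). After 44 h further culture, luciferase substrate was added, plates held 15 min at room temperature, and luminescence read for 15 sec.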
* hit, by the source's call; u = inconclusive; x = no result shown. Only some compounds are listed: those with a hit (about 15% of all), similar ones and a draw of the others. Unless noted, the call rests on the fitted dose curve; in most records, active means well fitted curve in the direction sought with a large enough effect; inconclusive means small, poorly fitted or top-dose-only effect, or another doubt; inactive means no such curve, though single readings can be large; an effect the other way counts as inactive or inconclusive.

SMILES	Sm TGR block	HCMV antiviral	Pf growth 96h	SARS PLP yeast	Pf growth 48h	HCV inhibitor
CCOc1cccc2sc(N(CCN(C)C)C(=O)c3ccc(Br)s3)nc12	13%	u	0%	1%	13%	-11%
Cc1cccc(Oc2ccc(Cl)cc2N)c1	4%	u	28%	-3%	34%	-2%
COc1ccc(-c2ccc(-c3nc4ccc(C)cn4c3NC3CCCCC3)cc2OC)cc1	1%	14	12µM*	-2%	12µM*	u
CCCCN(CC)C(=O)CSc1nc2n[nH]c(C)c2c(=N)n1-c1cccc(C)c1	-10%	u	u	-3%	u	11µM*
CCC(C)NC(=O)CN(c1ccc(Cl)c(Cl)c1)S(C)(=O)=O (stereo not given)	6%	-13	11%	1%	14%	-8%
COc1ccc(NC(=O)CCS(=O)(=O)c2ccc3c(c2)oc(=O)n3C)cc1OC	-14%	-18	u	-4%	4%	12%
CC(=O)c1cccc(NC(=O)CNC(=O)c2sc3ccccc3c2Cl)c1	-5%	2	12%	x	u	-20%
Cc1ccc(CN(C)C(=O)c2cc(COc3cccc(C(F)(F)F)c3)on2)o1	10µM*	148	28%	-11%	12%	-3%
O=C1/C(=C/c2cccc(Cl)c2)SC(=S)N1CCC(=O)N1CCCCC1CCO (stereo not given)	0%	-82*	u	-4%	u	-18%
Cc1ccc(NC(=O)COc2ccc(Cl)cc2Cl)cc1S(=O)(=O)N1CCOCC1	0%	-21	u	4%	u	u
NC(c1csc(Nc2ccc(C(=O)NCCO)cc2)n1)C1CCCCC1 (stereo not given)	x	-23	x	x	x	x
Cc1nn(CC(=O)N2CCN(c3ccccc3)CC2)c(=O)c2cc3sccc3n12	5%	5	x	x	x	x
O=C(Nc1cccs1)Nc1c(F)c(F)c(F)c(F)c1F	-24%	-61*	89%	9%	u	7%
CC(C)c1ccc(/C=N/n2c(-c3ccccc3)n[nH]c2=S)cc1	4%	-66*	u	0%	-1%	-9%
CC1CN(c2nc3ccccc3nc2NS(=O)(=O)c2ccccc2)CC(C)O1 (stereo not given)	x	4	x	-3%	x	8%
Nc1nc(CSc2nnnn2-c2ccccc2)nc(N2CCCc3ccccc32)n1	-3%	-18	x	-3%	10µM*	11µM*
COc1cccc(-c2nn(C)c3sc(C(=O)N4CCN(c5ccccn5)CC4)cc23)c1	-2%	x	u	-10%	u	10µM*
O=c1cc(-c2cc3ccccc3o2)c2cc(O)ccc2o1	u	x	u	-2%	u	u
CC(C)(C)c1ccc(OCCC(=O)Nc2cccc(S(=O)(=O)N3CCCCC3)c2)cc1	7%	u	u	-3%	u	u
COc1cc(SC)ccc1C(=O)Nc1ncc(C)s1	7%	-82*	23%	-3%	339%	u
CN(CCO)C1=NS(=O)(=O)c2cc([N+](=O)[O-])ccc21	-25%	-39	-27%	4%	4.1µM*	u
Nc1ccn([C@@H]2O[C@H](C(=O)N3CCCN(Cc4cccs4)CC3)[C@@H](O)[C@H]2O)c(=O)n1	x	3	x	x	x	x
Cc1ccccc1Cn1nc(C)c(NC(=O)c2sc3ccccc3c2Cl)c1C	-21%	-30	u	-6%	u	32µM*

From PubChem BioAssay
